Whole data set: some 33,000 sequences, median “e-score” near -0.05, cut for the highest 2% near 0.38. For the sample, the highest values were picked, then their nearest neighbours and some sequences at random.

In this experiment the target is T1, SIX1-Q177R homeodomain (human, UniProt Q15475 108-198, Q177R).
T1 sequence: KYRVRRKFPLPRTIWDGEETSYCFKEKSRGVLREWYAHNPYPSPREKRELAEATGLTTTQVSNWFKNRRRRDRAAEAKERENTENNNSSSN
Put plainly: universal protein binding microarray; Universal all-10-mer PBM (8x60K, AMADID 030236), 300 nM GST-tagged protein, Alexa Fluor 488 anti-GST; buffer, salt, pH and temperature not stated (as in Berger); high values mean tight binding. Conditions: protein: ivt; tags: N-terminal GST; dsDNA, one strand shown. A digest of the protocol:
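Homeodomains carrying a GST tag were produced by in vitro transcription/translation, then quantified by anti-GST western blot against a recombinant GST standard curve. Duplicate applications at 300 nM final concentration were made to universal 'all 10-mer' protein binding microarrays in 8×60K format. The Universal PBM Analysis Suite was used to express binding as 8-mer E-scores.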
Take AGGGGTTA: the binding signal came to 0.21 ± 0.0107 E-score.
As to ACCCACGA, the binding signal was 0.153 ± 0.0296 E-score.
Then AGTTACAC, with 0.449 ± 0.0313 E-score; and CATACACG, with 0.385 ± 0.00816 E-score; and AACTGTGT, with 0.159 ± 0.066 E-score.
AGACACTA: the binding signal came to 0.343 ± 0.00686 E-score.
As to ACTATACA, the binding signal was found to be 0.238 ± 0.0193 E-score.
Then AGTATCAG, with 0.266 ± 0.0112 E-score; and GGGTTACA, with 0.242 ± 0.0177 E-score.
For TCCCCTAA, the binding signal is 0.172 ± 0.0106 E-score.
The result for TATGGACA reads 0.167 ± 0.0099 E-score; that for ATGTGTAC, 0.23 ± 0.0242 E-score.
For CCCTAGCA, the binding signal came out at 0.17 ± 0.00574 E-score.
As for GCACCCGA, the binding signal was found to be 0.235 ± 0.00309 E-score.
Consider AACAAGTG, for which the binding signal is 0.172 ± 0.00772 E-score.
As to TACACCGA, the binding signal is 0.4853 ± 0.00441 E-score.
Then CCCCCCTA, with 0.232 ± 0.01 E-score.
Then ACGACACC, with 0.487 ± 0.00563 E-score.
In the case of AGGCGACA, the binding signal is 0.25 ± 0.0166 E-score.
Then ACGGAGTC, with 0.181 ± 0.0091 E-score; and GAGGTGTA, with 0.466 ± 0.00775 E-score; and CGCGCTAC, with 0.15 ± 0.0294 E-score.
For GGATCACC, the binding signal is 0.203 ± 0.0315 E-score.
The result for CTACTCCC reads 0.228 ± 0.0226 E-score; that for GGAGTCCC, 0.171 ± 0.00561 E-score; that for CGTGTTAG, 0.38 ± 0.00955 E-score.
The result for CCGACCCG reads 0.176 ± 0.00738 E-score.
Then GTGTAATA, with 0.451 ± 0.00861 E-score.
Regarding CTGGGGTA, the binding signal came out at 0.194 ± 0.0256 E-score.
Turning to CTCCCCCA, the binding signal was determined as 0.176 ± 0.0255 E-score.
As for GGGTGTTA, the binding signal was 0.475 ± 0.00715 E-score.
Consider CATTGGGG, for which the binding signal is 0.162 ± 0.00379 E-score.
Then CATCTGAC, with 0.236 ± 0.0527 E-score; and GGTGTCCA, with 0.48 ± 0.00796 E-score; and GTAAGCAC, with 0.189 ± 0.00735 E-score.
The result for TGATACCA reads 0.325 ± 0.0116 E-score; that for GAGACAAC, 0.1522 ± 0.00125 E-score; that for GAGGGGAC, 0.2 ± 0.0143 E-score.
Consider AGGAGGTG, for which the binding signal came to 0.2857 ± 0.000318 E-score.
Take AAACTAGA: the binding signal was 0.163 ± 0.00455 E-score.
Turning to GGGTTGTA, the binding signal amounted to 0.169 ± 0.0161 E-score.
The result for CACTACCA reads 0.227 ± 0.00878 E-score.
In the case of CAGAACAC, the binding signal was found to be 0.3812 ± 0.000905 E-score.
The result for AAGTGTGG reads 0.169 ± 0.00659 E-score.
The result for AGTGTCGC reads 0.4145 ± 0.00339 E-score; that for CCGCAAGG, 0.15 ± 0.00344 E-score; that for CACCGGTC, 0.21 ± 0.00979 E-score.
As for CCGGTACA, the binding signal came to 0.224 ± 0.00738 E-score.
On to ATGGAGTC, for which the binding signal worked out at 0.232 ± 0.0246 E-score.
As to GTGTAACA, the binding signal amounted to 0.445 ± 0.00891 E-score.
Consider ACCCGCCT, for which the binding signal stood at 0.206 ± 0.00671 E-score.
In the case of CATGCACC, the binding signal came to 0.165 ± 0.0266 E-score.
For GATCCCTA, the binding signal is 0.24 ± 0.0333 E-score.
With GAGATACC, the binding signal came to 0.225 ± 0.0222 E-score.
The result for ATGCACCC reads 0.19 ± 0.0233 E-score; that for CACTACAA, 0.236 ± 0.0147 E-score; that for GCGGTACA, 0.305 ± 0.00496 E-score.
For CGGGAGTA, the binding signal was 0.26 ± 0.0317 E-score.
Turning to GAGCACCA, the binding signal worked out at 0.243 ± 0.0142 E-score.
The result for ACTCCACC reads 0.275 ± 0.00877 E-score; that for CGGATCCC, 0.235 ± 0.023 E-score.
Take CACTACGG: the binding signal stood at 0.188 ± 0.0252 E-score.
As to ATACCTAG, the binding signal was found to be 0.196 ± 0.0172 E-score.
Then AGTGTCTG, with 0.302 ± 0.0115 E-score; and AGCACGGG, with 0.155 ± 0.00564 E-score; and GCAGTGTA, with 0.415 ± 0.0107 E-score.
Then CGGTGTGC, with 0.381 ± 0.0324 E-score; and AGGCGGTG, with 0.2798 ± 0.00206 E-score.
The result for AGAACCCC reads 0.182 ± 0.0559 E-score.
Take CGTGTGCA: the binding signal stood at 0.202 ± 0.0212 E-score.
Turning to CGCATACA, the binding signal turned out to be 0.185 ± 0.00496 E-score.
Then GAAAACAC, with 0.383 ± 0.0136 E-score; and CGTGTGGC, with 0.181 ± 0.00793 E-score; and ACCGCGAA, with 0.1607 ± 0.000856 E-score.
The result for ATATACAC reads 0.409 ± 0.0246 E-score; that for CACGTGCG, 0.171 ± 0.0176 E-score.
In the case of CCCCATGC, the binding signal was determined as 0.201 ± 0.0118 E-score.
For the sequence ACTAACAC, the binding signal was 0.427 ± 0.0173 E-score.
On to CGTCCTAC, for which the binding signal is 0.182 ± 0.018 E-score.
Take ACGCCCCC: the binding signal is 0.19 ± 0.00645 E-score.
The result for ATAGTACA reads 0.312 ± 0.0122 E-score.
Then TAACACAA, with 0.216 ± 0.0241 E-score; and CATCACAC, with 0.317 ± 0.0183 E-score.
Then CACCCCTA, with 0.283 ± 0.00661 E-score.
Consider GGTGTCAC, for which the binding signal came to 0.4915 ± 0.00356 E-score.
The result for ACCGAGTG reads 0.363 ± 0.0115 E-score; that for ACCGCGGT, 0.187 ± 0.0496 E-score; that for ACCACAGT, 0.22 ± 0.00384 E-score.
The result for ACGTAGTG reads 0.23 ± 0.0205 E-score; that for CACGACAG, 0.1738 ± 0.000629 E-score; that for CGTGTACC, 0.4357 ± 0.00135 E-score.
The result for ATCGTGTA reads 0.403 ± 0.0236 E-score; that for ACCTTACC, 0.155 ± 0.0397 E-score; that for CGCACCGC, 0.209 ± 0.0348 E-score.
As for ACCCCCCG, the binding signal was found to be 0.329 ± 0.0392 E-score.
The result for CACCGGCC reads 0.251 ± 0.0167 E-score.
The result for ACACGAAG reads 0.346 ± 0.00991 E-score.
The result for ACGTGGTG reads 0.3594 ± 0.00155 E-score.
In the case of ACACGCAC, the binding signal is 0.4052 ± 0.00394 E-score.
In the case of GATTAACA, the binding signal is 0.162 ± 0.0238 E-score.
For AGGTGTAC, the binding signal was found to be 0.4703 ± 0.00148 E-score.
For the sequence CTTGACCC, the binding signal came to 0.201 ± 0.00951 E-score.
Regarding CCCTCACG, the binding signal was found to be 0.165 ± 0.0328 E-score.
Then AGTGTTCC, with 0.334 ± 0.0173 E-score; and ACCAATAC, with 0.1574 ± 0.000269 E-score; and GTGTTCAA, with 0.3855 ± 0.00337 E-score.
For the sequence ACACCATA, the binding signal came out at 0.459 ± 0.00633 E-score.
As to CGGTGTAC, the binding signal worked out at 0.4872 ± 0.00266 E-score.
In the case of CGGGTATA, the binding signal was found to be 0.21 ± 0.00983 E-score.
On to GGTGTGAC, for which the binding signal is 0.435 ± 0.0199 E-score.
The result for AACACCGT reads 0.4669 ± 0.00366 E-score; that for GCGCACAC, 0.289 ± 0.0303 E-score; that for GAGGTATA, 0.18 ± 0.0163 E-score.
Consider CGTGTCTA, for which the binding signal came out at 0.405 ± 0.0182 E-score.
Take CCCGCGTA: the binding signal came to 0.154 ± 0.0151 E-score.
For ACACGGTA, the binding signal stood at 0.385 ± 0.0298 E-score.
The result for GTGTTAAC reads 0.415 ± 0.0316 E-score; that for GGTGCTCA, 0.25 ± 0.046 E-score.
For the sequence GTATACCA, the binding signal was 0.152 ± 0.0219 E-score.
Then GGGGGTCA, with 0.313 ± 0.0364 E-score; and ATATACCC, with 0.2382 ± 0.000608 E-score.
For CCTGACCC, the binding signal turned out to be 0.159 ± 0.0403 E-score.
Take ACTTGCAC: the binding signal stood at 0.175 ± 0.00796 E-score.
Consider GCGATCCC, for which the binding signal amounted to 0.182 ± 0.0137 E-score.
The result for CCCCGCAA reads 0.17 ± 0.00535 E-score; that for CACCAGTG, 0.404 ± 0.0086 E-score.
ACACCAGC: the binding signal came to 0.4638 ± 0.00122 E-score.
On to TGTAAGAA, for which the binding signal turned out to be 0.294 ± 0.0277 E-score.
With GCGTACAC, the binding signal was 0.4123 ± 0.00366 E-score.
In the case of CGGCACCA, the binding signal is 0.181 ± 0.0154 E-score.
The result for GCGACACA reads 0.262 ± 0.0569 E-score; that for CGCCACCC, 0.19 ± 0.0435 E-score; that for CCCCCCAG, 0.162 ± 0.0223 E-score.
For GTGCACCA, the binding signal worked out at 0.246 ± 0.0146 E-score.
The result for AATCGACA reads 0.173 ± 0.025 E-score; that for CACGGAGG, 0.222 ± 0.0241 E-score.
Then ACTCCATA, with 0.2012 ± 0.000827 E-score; and CGTGTCAG, with 0.441 ± 0.0089 E-score; and ACACCACG, with 0.4775 ± 0.00181 E-score.
The result for AGAACACT reads 0.344 ± 0.0153 E-score.
Take ACCCCGAA: the binding signal turned out to be 0.228 ± 0.0524 E-score.
Then ACAGTACA, with 0.203 ± 0.0245 E-score; and CACCAAAC, with 0.283 ± 0.0195 E-score; and ACCCGTCT, with 0.178 ± 0.0209 E-score.
The result for CGACACAC reads 0.345 ± 0.0318 E-score; that for CGCCGCCG, 0.208 ± 0.031 E-score.
Then CACCTAGC, with 0.168 ± 0.00559 E-score; and CAACACAA, with 0.182 ± 0.0648 E-score; and CTCCCGAC, with 0.1532 ± 0.000212 E-score.
Consider CCCAAAAC, for which the binding signal was 0.193 ± 0.0284 E-score.
Then CACCAGGC, with 0.336 ± 0.016 E-score; and ATACTCCG, with 0.195 ± 0.0283 E-score; and AACCTACA, with 0.192 ± 0.0148 E-score.
The result for TACACAGA reads 0.152 ± 0.0583 E-score.
Then ATGCGGTG, with 0.295 ± 0.0245 E-score.
As for CGCACCAG, the binding signal worked out at 0.17 ± 0.0676 E-score.
Then AGGGTATC, with 0.363 ± 0.0101 E-score; and AACACGAA, with 0.305 ± 0.0107 E-score.
Turning to AGTGTCTC, the binding signal is 0.329 ± 0.00361 E-score.
Take CTTGCACC: the binding signal is 0.166 ± 0.00933 E-score.
The result for GCACGACC reads 0.255 ± 0.00765 E-score.
With GCACCGGA, the binding signal amounted to 0.162 ± 0.0479 E-score.
For the sequence TGTCGGAA, the binding signal came out at 0.233 ± 0.0472 E-score.
Consider CATGGACA, for which the binding signal was 0.216 ± 0.0185 E-score.
The result for ACCCCTAC reads 0.294 ± 0.0164 E-score; that for GATACCGA, 0.214 ± 0.0181 E-score; that for CACCGACA, 0.374 ± 0.0291 E-score.
In the case of GGCGAGGA, the binding signal worked out at 0.174 ± 0.0324 E-score.
Then CCGGGCGA, with 0.151 ± 0.0223 E-score.
The result for CAGTATCA reads 0.2 ± 0.0287 E-score.
As for ACCGCCCC, the binding signal is 0.157 ± 0.0585 E-score.
Then ACCCACCC, with 0.276 ± 0.0223 E-score.

The values are drawn from paper PMC10668032, “Altered binding affinity of SIX1-Q177R correlates with enhanced WNT5A and WNT pathway effector expression in Wilms tumor”.
